# The sample as a whole holds a higher share of hits than the screen did.
# IDE exosite inh = insulin-degrading enzyme (human) exo-site inhibition; 6.3% of 17,000 active; AID 1259349; P14735; z-score at 20 µM; purified IDE, FL-6b probe fluorescence polarization; stronger effect = lower value;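 active = z-score of -3 or lower, meaning strong loss of probe binding signal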;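 also: His-tagged human IDE residues 42-1019 made in E. coli with 30 nM FL-6b probe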
# Numbers without * were called inactive; ! = not confirmed by another sample.
SMILES,IDE exosite inh
N#C[C@@H]1[C@@H](c2ccccc2C2=CCCCC2)[C@@H](CO)N1C(=O)c1ccccn1,-1.1
CN(C)CC#Cc1ccc([C@@H]2[C@H]3CN(CC4CC4)CCCCN3[C@H]2CO)cc1,4.2
C[C@H](CO)N1C[C@H](C)[C@H](CN(C)C(=O)C2CCOCC2)Oc2ncc(-c3cccc(C#N)c3)cc2C1=O,-0.37
COc1cccc(C(=O)Nc2ccc3c(c2)C(=O)N(C)[C@H]2CC[C@@H](CC(=O)N[C@@H](C)c4ccccc4)O[C@@H]2CO3)c1,-7*
CCC(=O)N1CC2(C1)[C@H](c1ccc(-c3ccc(F)cc3)cc1)[C@H](CO)N2C(C)=O,-1.3
COCC#Cc1ccc([C@@H]2[C@H](C#N)N(C(=O)c3cccnc3)[C@H]2CO)cc1,-0.16
COCCNC(=O)[C@@H]1[C@@H](CO)[C@@H]2Cn3c(cccc3=O)[C@H]1N2S(=O)(=O)c1ccccc1C,-1.3
COc1ccccc1-c1ccc([C@H]2[C@@H](C#N)N(C(=O)C3CCC3)[C@@H]2CO)cc1,-4.8*
O=C(CN1CCOCC1)N1CCCCN2[C@H](CO)[C@@H](c3ccc(/C=C/c4ccccc4)cc3)[C@@H]2C1,-3.7*
Cc1cccc(-c2ccc([C@H]3[C@H]4CN(Cc5ccncc5)CCCCN4[C@H]3CO)cc2)c1,-5*
COc1ccccc1-c1ccccc1[C@@H]1[C@H](C#N)N(C(=O)C2CCOCC2)[C@H]1CO,-1.7
CS(=O)(=O)N1CC(=O)N2[C@H](CO)[C@@H](c3ccc(C#Cc4cccc(F)c4)cc3)[C@H]2C1,-1.1
O=C(Nc1ccccc1F)N1CC(=O)N2[C@H](CO)[C@H](c3ccc(-c4ccc(F)cc4)cc3)[C@@H]2C1,0.49
Cc1ccccc1S(=O)(=O)N1CCCCN2[C@H](CO)[C@@H](c3ccc(-c4cccc(F)c4)cc3)[C@@H]2C1,-7.3*
CCCNC(=O)N1C[C@@H]2N[C@H](C1)C2c1ccc(-c2ccc(F)cc2)cc1 (some centres not stated),2.2
CO[C@@H]1CN(C)C(=O)c2cc(NC(=O)c3ccc4c(c3)OCO4)ccc2OC[C@@H](C)N(CCC(F)(F)F)C[C@@H]1C,0.42
C[C@@H]1CN([C@H](C)CO)C(=O)c2cc(C#Cc3ccccc3)cnc2O[C@@H]1CN(C)C(=O)c1ccccc1,-1.8
O=S(=O)(Cc1ccccc1)N1CCCCN2[C@H](CO)[C@H](c3ccc(C#Cc4ccccc4)cc3)[C@H]2C1,4
COc1ccccc1C#Cc1ccc([C@@H]2[C@@H](C#N)N(C(=O)C3CCC3)[C@@H]2CO)cc1,-4.6*
O=C(c1ccc2c(c1)OCO2)N1CC(=O)N2[C@H](CO)[C@H](c3ccc(C#CCC4CCCC4)cc3)[C@H]2C1,1.4
O=C(NC[C@H]1N[C@@H](CO)[C@H]1c1ccc(-c2ccccc2)cc1)c1ccccc1F,1.1
CC(=O)N1CC2(C1)[C@H](c1ccccc1)[C@@H](CO)N2C(=O)c1cnccn1,1.1
O=C(c1ccc2c(c1)OCO2)N1CC(=O)N2[C@H](CO)[C@H](c3ccc(C#Cc4ccccc4)cc3)[C@@H]2C1,-0.14
N#C[C@H]1[C@@H](c2ccccc2-c2cccc(F)c2)[C@@H](CO)N1C(=O)CN1CCOCC1,0.95
CC(=O)N1CCCCN2[C@H](CO)[C@@H](c3ccc(-c4cccc(C)c4)cc3)[C@@H]2C1,-3.5*
SMILES,IDE exosite inh
COc1ccc(C#Cc2ccc([C@@H]3[C@H]4CN(Cc5ccncc5)CCCCN4[C@H]3CO)cc2)cc1,4.9
CCC(=O)N1CCCCN2[C@@H](CO)[C@@H](c3ccc(-c4cccc(C(=O)N(C)C)c4)cc3)[C@@H]2C1,0.97
CN(C[C@@H]1[C@H](c2ccccc2)[C@@H](CO)N1C(=O)C1CCC1)C(=O)c1ccccn1,0.58
O=C(C1CC1)N1CCCCN2[C@H](C1)[C@H](c1ccc(C#CC3CCCC3)cc1)[C@@H]2CO,2.8
O=C(C[C@H]1C[C@@H]2c3cc(NC(=O)CC4CC4)ccc3O[C@@H]2[C@H](CO)O1)NCC1CC1,-0.78
OC[C@H]1[C@@H](c2ccc(C#Cc3ccccc3F)cc2)[C@@H]2CN(CC3CCOCC3)CCCCN12,-2.9
Cc1cccc(S(=O)(=O)N2CCCCN3[C@H](C2)[C@@H](c2ccc(C#C[C@H](C)O)cc2)[C@@H]3CO)c1,1.3
Cc1ccccc1-c1ccc([C@H]2[C@H](CO)N3C(=O)CN(C(=O)Cc4ccccn4)C[C@@H]23)cc1,-14*
O=C(c1ccc(F)cc1)N1C[C@@H]2N[C@H](C1)C2c1ccc(-c2ccccc2F)cc1 (some centres not stated),-4.1*!
O=C(C[C@@H]1C[C@H]2c3cc(NC(=O)c4cccnc4)ccc3O[C@H]2[C@@H](CO)O1)NCc1cc(F)ccc1F,-0.63
N#C[C@@H]1N[C@H](CO)[C@H]1c1ccccc1,3.2
O=C(c1ccccn1)N1C[C@H]2[C@@H](c3ccccc31)[C@@H](CO)N2C(=O)Nc1ccccc1Cl,2.1
COCC(=O)N1[C@H](C#N)[C@H](c2ccc(-c3cccc(F)c3)cc2)[C@@H]1CO,1.2
CCCNC(=O)N1[C@@H](C#N)[C@@H](c2ccc(-c3ccccc3F)cc2)[C@@H]1CO,1.2
C[C@H]1CN([C@@H](C)CO)C(=O)Cc2cc(N(C)C)ccc2O[C@@H]1CN(C)C(=O)NC1CCCCC1,0.92
COc1ccc(-c2ccc([C@@H]3[C@@H](CO)N(C(=O)c4cccnc4)[C@H]3C#N)cc2)cc1,4.5
CCCNC(=O)N1CC(=O)N2[C@H](CO)[C@H](c3ccc(-c4ccc(F)cc4)cc3)[C@H]2C1,0.88
CS(=O)(=O)N1CC(=O)N2[C@@H](CO)[C@H](c3ccc(C#CC4CCCC4)cc3)[C@@H]2C1,-0.15
N#C[C@H]1[C@@H](c2ccccc2C2=CCCC2)[C@H](CO)N1C(=O)Cc1ccncc1,1
O=C(C[C@H]1C[C@@H]2c3cc(NS(=O)(=O)c4ccc(F)cc4)ccc3O[C@@H]2[C@@H](CO)O1)NCc1cccnc1,-0.66
C[C@@H]1CN([C@@H](C)CO)C(=O)c2cc(NC(=O)Nc3cccc4ccccc34)ccc2O[C@H]1CN(C)S(=O)(=O)c1cccs1,-0.59
O=C(C1CCC1)N1CC(=O)N2[C@H](CO)[C@@H](c3ccc(-c4cccnc4)cc3)[C@H]2C1,1.7
COc1ccc(C#Cc2ccc([C@@H]3[C@@H](CO)N4C(=O)CN(C(=O)c5ccncc5)C[C@H]34)cc2)cc1,3.3
COc1ccccc1NC(=O)N1CC(=O)N2[C@H](CO)[C@@H](c3ccc(C#CC4CC4)cc3)[C@@H]2C1,-2
N#C[C@@H]1N[C@H](CO)[C@@H]1c1ccc(-c2ccccc2F)cc1,4.7
SMILES,IDE exosite inh
O=C(Nc1ccc(F)cc1)N1CC(=O)N2[C@H](CO)[C@H](c3ccc(C#Cc4ccc(F)cc4)cc3)[C@H]2C1,-0.46
COc1ccc(-c2ccccc2[C@H]2[C@@H](C#N)N(C(=O)C3CCOCC3)[C@H]2CO)cc1,2
CC(C)C#Cc1ccc([C@@H]2[C@@H](CO)N3C(=O)CN(C(=O)c4ccccn4)C[C@@H]23)cc1,0.71
COc1ccc(C[C@@H]2CCn3cc(nn3)COC[C@@H](C)NC2=O)cc1,1.4
COc1ccccc1-c1ccc([C@H]2[C@@H](C#N)N(C(=O)CN(C)C)[C@@H]2CO)cc1,-4.2*
CCCN(C)C[C@H]1Oc2cc(/C=C/c3ccccc3)ccc2S(=O)(=O)N([C@@H](C)CO)C[C@H]1C,0.45
CC(C)C#Cc1ccc([C@H]2[C@H](C#N)N(C(=O)CN(C)C)[C@H]2CO)cc1,2.5
O=C(c1cccc(F)c1)N1CC(=O)N2[C@H](CO)[C@@H](c3ccc(C#Cc4ccc(F)cc4)cc3)[C@H]2C1,2.1

# Screens (PubChem)
